# Assay results reported in paper PMC7819943, “Rice protein-binding microarrays: a tool to detect cis-acting elements near promoter regions in rice”.
# Over roughly 39,000 sequences, “fluorescence intensity (a.u.)” has its median near 4,300; the highest 2% begin near 39,000. For the sample, the highest values were picked, then their nearest neighbours and some sequences at random.
# Molecular target: T1, OsSMF1 (Oryza sativa, UniProt Q6ZLB0 1-436)
# T1 sequence: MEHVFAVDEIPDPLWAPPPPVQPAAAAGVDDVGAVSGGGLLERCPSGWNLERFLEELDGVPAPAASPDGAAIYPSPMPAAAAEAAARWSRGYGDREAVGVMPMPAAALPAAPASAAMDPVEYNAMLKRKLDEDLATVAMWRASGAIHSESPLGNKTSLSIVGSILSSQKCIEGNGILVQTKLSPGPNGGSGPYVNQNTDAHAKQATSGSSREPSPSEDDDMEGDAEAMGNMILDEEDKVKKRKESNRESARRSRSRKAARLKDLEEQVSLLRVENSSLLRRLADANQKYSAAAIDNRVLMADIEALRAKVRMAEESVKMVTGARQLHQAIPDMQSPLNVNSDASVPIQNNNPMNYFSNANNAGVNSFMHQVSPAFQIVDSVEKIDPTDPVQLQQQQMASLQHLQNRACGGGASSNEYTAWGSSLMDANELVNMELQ
# Assay: protein-binding microarray (RPBM); PBS, 2% BSA, 51.3 ng/ul salmon testes DNA, 50 uM zinc acetate, 200 nM TF, 25 C, 1 h; high values mean tight binding
# Conditions: protein: recombinant; tags: N-terminal polyhistidine and DsRed monomer fusion (pET32a); chain copies: 2; label: CyDye5-dUTP incorporated in the synthesized complementary strand; 3' TTTTT single-stranded linker to array surface; dsDNA, one strand shown
# How it was run: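 Polyhistidine-tagged DsRed fusions of transcription factors, joined at the N-terminus, were expressed in E. coli BL21-CodonPlus and isolated on Ni–NTA. They were incubated at 200 nM for 1 h at 25 °C on a custom Agilent array, double-stranded and BSA-blocked, in PBS with 2% BSA, salmon testes DNA and 50 µM zinc acetate. The binding signal is per-feature fluorescence intensity (arbitrary units) read on an Axon 4000B scanner after washing.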
row,Sequence,binding signal
1,TTTGAGCGCCGCTCGACTATGTCATGAAGCAACGTGGCACCGGAGTCACCTAGTGCAG,7750 fluorescence intensity (a.u.)
2,GTCCCTATCACATCGGATGTTTGAACAAAACAGAATATACCGGAGTCACCTAGTGCAG,45600 fluorescence intensity (a.u.)
3,AGGAGGGTGGAGCTGTGCCAAACAGACCCTAAGTGTTTTCCGGAGTCACCTAGTGCAG,62100 fluorescence intensity (a.u.)
4,CAGAAAACAATAGTTATATTTAAGATGGGACGAATGGAGTCGGAGTCACCTAGTGCAG,53100 fluorescence intensity (a.u.)
5,ATAGAAACATAGCGTGACACAACATAACAAACCAATGCAACGGAGTCACCTAGTGCAG,4630 fluorescence intensity (a.u.)
6,GTACTACTCCCTCCGTTTCTCCCTCCGTTTCAAAATGTTTCGGAGTCACCTAGTGCAG,3220 fluorescence intensity (a.u.)
7,ACCCATTTTCAGTGGCAGGGTTATTGACACCACACTCACACGGAGTCACCTAGTGCAG,3140 fluorescence intensity (a.u.)
8,TCGGCAAGCTGAGACGGCTAGTGAACCTATCAGCCATCAGCGGAGTCACCTAGTGCAG,15900 fluorescence intensity (a.u.)
9,GAATGAAAACTCAGGGGTAAGTAGGAGATGACGCAAAGTTCGGAGTCACCTAGTGCAG,3580 fluorescence intensity (a.u.)
10,AAACGAATCTAGGAATATATGTGACACATCATAGTACTACCGGAGTCACCTAGTGCAG,4370 fluorescence intensity (a.u.)
11,ATCCACGAGGGCAAGCAAGCAAGCAAGCTCCACCTCTCTGCGGAGTCACCTAGTGCAG,3220 fluorescence intensity (a.u.)
12,AAGCTAGTACAAGATGCGAAATGTCGTCAGATTCAGAGATCGGAGTCACCTAGTGCAG,3580 fluorescence intensity (a.u.)
13,ACCAACGAACGGACGCTGTCATGTCACCTCTCTTAATCTTCGGAGTCACCTAGTGCAG,3740 fluorescence intensity (a.u.)
14,CGTGGCACTTAGCGATGAGTGCTGTCGTCAGTAGCAATCCCGGAGTCACCTAGTGCAG,4620 fluorescence intensity (a.u.)
15,GGAAAGAGAAGAGAGGAAAGAGAGATGACGTGGACACCTGCGGAGTCACCTAGTGCAG,21100 fluorescence intensity (a.u.)
16,TGCTTTCCTCCCTTTATTACTACATCATGCGCCTTCGTGACGGAGTCACCTAGTGCAG,3370 fluorescence intensity (a.u.)
17,TGTATTTGCTACCGTTTTCCAATATGTACCGTCATGTTTCCGGAGTCACCTAGTGCAG,3920 fluorescence intensity (a.u.)
18,ACCTGCCCAACCCCAACCCCAACCCTCTCCTCTCCGCCCACGGAGTCACCTAGTGCAG,3710 fluorescence intensity (a.u.)
19,CCGTTACATTGTTCCAATTTTAATTAAACTTCCAATTTTACGGAGTCACCTAGTGCAG,30600 fluorescence intensity (a.u.)
20,GTGTAGTTGGAGCGCGCGGTGGAAGATGAACAAGCTCAGCCGGAGTCACCTAGTGCAG,41200 fluorescence intensity (a.u.)
21,TCCCCACATCACCCAACACGAGCTCACCACCACCACCACCCGGAGTCACCTAGTGCAG,3500 fluorescence intensity (a.u.)
22,TCGCCAACTCGCGCCCAATCCCGGCTTGACACGTCACCCCCGGAGTCACCTAGTGCAG,42000 fluorescence intensity (a.u.)

row,Sequence,binding signal
1,GTCACATCATCATGCATTAATAAAATGCCACGTCATCATCCGGAGTCACCTAGTGCAG,50000 fluorescence intensity (a.u.)
2,ACATTCTAGCCATTCATTCTTCACACCTCATTTAATCCTACGGAGTCACCTAGTGCAG,3280 fluorescence intensity (a.u.)
3,AACGACGGCGAATTCTACCTCCCCGGGTATCTGGACCTCGCGGAGTCACCTAGTGCAG,42900 fluorescence intensity (a.u.)
4,GCTGCTCTCTTTCCTCTCTTCTCTCTCTGTTTTCTCTCCTCGGAGTCACCTAGTGCAG,18500 fluorescence intensity (a.u.)
5,TCCCGATCGACGCGTGCATGGCGGCGAGCCTTCTGTCCCACGGAGTCACCTAGTGCAG,3330 fluorescence intensity (a.u.)
6,CCCTAGCCCTCGCCCTGGTCCGTCCGGCGTGGCGCGCGCTCGGAGTCACCTAGTGCAG,5150 fluorescence intensity (a.u.)
7,AGTACTAGTTGGAATCATATGTGTCTATGGAGTATATTTTCGGAGTCACCTAGTGCAG,3160 fluorescence intensity (a.u.)
8,CACAGGCAGGCCTGCAACATGCGTCACGCAGACTTTGATGCGGAGTCACCTAGTGCAG,4140 fluorescence intensity (a.u.)
9,TAAATAATTGCCATTGCCATGCTGCCACGTGTCATGGGACCGGAGTCACCTAGTGCAG,49900 fluorescence intensity (a.u.)
10,CAACCAAGCAAGCGGCAGCAGAGCGCGAGTCATGCGACCCCGGAGTCACCTAGTGCAG,3180 fluorescence intensity (a.u.)
11,CACACGCCAACCCGGCCCCACACGTCAGCCACTCCCACTGCGGAGTCACCTAGTGCAG,7300 fluorescence intensity (a.u.)
12,CGTACGGCACCGAGTTATCGCCGCCAGGTCAGTTGGTTTACGGAGTCACCTAGTGCAG,3690 fluorescence intensity (a.u.)
13,CTTAAAGCAGTTTGACTTTGACCAAAGTCAAAACGTCTTACGGAGTCACCTAGTGCAG,40600 fluorescence intensity (a.u.)
14,TTATTGCAAAATAGAAGGATGACGCCACGACGGCCGCTGCCGGAGTCACCTAGTGCAG,3330 fluorescence intensity (a.u.)
15,GACACATGAGGGCCCACATGTCATACATTGTGAATGACACCGGAGTCACCTAGTGCAG,3900 fluorescence intensity (a.u.)
16,ATCGCGCATCCACTCCACACCACACGCTTCACTGGTTCCGCGGAGTCACCTAGTGCAG,3870 fluorescence intensity (a.u.)
17,TTGTTGGTGTTTCCTCGTCCGCGTCGTCGGTTGCATTCTCCGGAGTCACCTAGTGCAG,3190 fluorescence intensity (a.u.)
18,GACGTGGTAAGTTAACTTGGTTAAAATGTGCTGACGTGGTCGGAGTCACCTAGTGCAG,24700 fluorescence intensity (a.u.)
19,AACCTCAATGTTCCACGTCATCATTAATTTACAGCCGTTGCGGAGTCACCTAGTGCAG,39400 fluorescence intensity (a.u.)
20,GCCCTCCCTGTCATCCCCGTCACCCATCCTGCCTGCTTTTCGGAGTCACCTAGTGCAG,8530 fluorescence intensity (a.u.)
21,CAAGTGGGGACAGCGCCACGTGCGCGCTCGCTCTTCTCCACGGAGTCACCTAGTGCAG,11500 fluorescence intensity (a.u.)
22,ACCACCACCACCACCATCGCACTCCCAACTCCCAAGCCGCCGGAGTCACCTAGTGCAG,3760 fluorescence intensity (a.u.)
